In the library only some 9.3% were active in any assay of this set; here they are far more common.
NPC1 promoter act – activates the NPC1 promoter. Huh7 NPC1 promoter luciferase reporter, 24 h. Potency, µM (top dose mostly 9.22 µM), most hits filed as activators. 320,000 tested, 2.4% active; further: nearly all actives have a fitted effect of over 60% in size
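In 1536-well qHTS, Huh7 cells harboring an NPC1 promoter–luciferase construct received compound for 24 h; activation was quantified by luminescence following luciferase reagent addition.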
SMN2 splice enh – increases expression of the SMN2 splice variant | Potency, µM (doses to about 46.1 µM), most hits filed as activators | HEK293 SMN2-luciferase splicing reporter, luminescence, 30-36 h | 210,000 tested, 2.8% active | AID 1458; further: nearly all actives have a fitted effect of over 55% in size
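qHTS luciferase splicing reporter: luminescence rises when SMN2 exon 7 is included in transfected HEK293 cells. Compound exposure lasted 30-36 h at 37C, with 4.5 mM final sodium butyrate as control, followed by a ONE-Glo read.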
ELG1 genotox – induces genotoxicity in HEK293T cells with luciferase-tagged ELG1. HEK293T ELG1-luciferase reporter, luminescence, 16 h. 330,000 tested, 1.3% active. Potency, µM (series often up to 46 µM), usual class: activators; further: nearly all actives have a fitted effect of over 60% in size
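After overnight (16 hr) compound treatment at 37 °C, ELG1-luciferase HEK293T cells were lysed with ONE-Glo; luminescence quantified 30 min later at room temperature.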
Rab9 prom act – activators of Rab9 promoter | Potency, µM (doses to about 9.22 µM), usual class: activators | AID 485297 | 320,000 tested, 2.8% active | Huh7 Rab9 promoter-luciferase reporter, luminescence, 24 h; further: nearly all actives have a fitted effect of over 60% in size
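Luminescence read-out: Huh7 cells stably expressing Rab9-luciferase, treated 24 h with compound at 37 °C, then lysed with luciferase reagent for 10 min at ambient before reading.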
FLuc modulator – counter-screen for miR-21 project: firefly luciferase inhibitors or activators | P08659 | 360,000 tested, 6.9% active | Potency, µM (doses to about 57.5 µM), usual class: inhibitors | AID 588342 | purified FLuc, Km substrates, luminescence inhibition; further: nearly all actives have a fitted effect of over 55% in size
Target sequence (P08659 whole entry, looked up): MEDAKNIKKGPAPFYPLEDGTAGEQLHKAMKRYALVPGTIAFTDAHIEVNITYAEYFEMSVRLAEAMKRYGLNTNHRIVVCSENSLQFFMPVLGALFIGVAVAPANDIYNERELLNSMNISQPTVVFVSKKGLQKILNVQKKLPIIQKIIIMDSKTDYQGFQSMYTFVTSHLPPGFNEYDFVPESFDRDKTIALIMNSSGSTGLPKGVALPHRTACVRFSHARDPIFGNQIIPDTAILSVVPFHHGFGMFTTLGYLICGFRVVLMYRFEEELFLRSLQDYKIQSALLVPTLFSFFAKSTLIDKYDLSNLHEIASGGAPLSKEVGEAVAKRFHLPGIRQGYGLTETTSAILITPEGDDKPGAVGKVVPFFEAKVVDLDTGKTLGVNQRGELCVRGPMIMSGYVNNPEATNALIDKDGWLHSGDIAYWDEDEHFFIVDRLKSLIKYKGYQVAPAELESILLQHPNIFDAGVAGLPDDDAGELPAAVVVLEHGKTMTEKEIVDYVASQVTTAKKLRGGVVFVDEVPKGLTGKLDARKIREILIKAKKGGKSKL
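Purified P. pyralis luciferase (10nM final) with 10uM D-luciferin and 10uM ATP (Km levels) in 50mM Tris acetate pH 7.5, 10mM Mg acetate, 0.01% Tween-20, 0.05% BSA; qHTS 6-point titration, ~60 µM downward; luminescence read.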
ELG1 repair inh – blocks ELG1-dependent DNA repair in HEK293T cells; HEK293T ELG1-luciferase reporter, luminescence, 16 h; DNA damage induced by 5-fluorouridine; Potency, µM (titrated, usually from 46.1 µM), most hits filed as inhibitors; 330,000 tested, 2.3% active; further: nearly all actives have a fitted effect of over 55% in size
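Step one: seed 2,000 cells per well. Step two: pin-transfer compound or DMSO alongside 5-fluorouridine. Step three: incubate 16 hr, 37 °C, 5% CO2. Step four: add ONE-Glo, wait 30 min, read luminescence.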
Large screens that a line does not name were inactive. The call rests on the fitted dose curve; in most records, active means well fitted curve in the direction sought with a large enough effect; inconclusive means small, poorly fitted or top-dose-only effect, or another doubt; inactive means no such curve, though single readings can be large; an effect the other way counts as inactive or inconclusive.

CCc1ccc(NC(=O)COc2coc(CN3CCN(c4ccccc4)CC3)cc2=O)cc1	none (no result: SMN2 splice enh)
O=C(/C=C/c1ccccc1)NCCOc1ccccc1	SMN2 splice enh inconclusive, ELG1 genotox inconclusive, Rab9 prom act inconclusive, FLuc modulator 24µM, ELG1 repair inh inconclusive
N/C(=N\OC(=O)/C=C/c1ccccc1Cl)c1ccncc1	NPC1 promoter act 1.3µM, SMN2 splice enh 1.4µM, Rab9 prom act 0.71µM, FLuc modulator 0.85µM, ELG1 repair inh inconclusive
COc1cc(/C=C2/SC(=S)N(CC3CCCO3)C2=O)ccc1O (centres undefined)	FLuc modulator 11µM, ELG1 repair inh inconclusive
Cc1ccc(NC(=O)C2Cc3ccccc3C(=O)O2)cc1 (centres undefined)	NPC1 promoter act inconclusive, ELG1 genotox inconclusive, Rab9 prom act inconclusive, FLuc modulator inconclusive, ELG1 repair inh inconclusive
C=CCn1c(-c2cccs2)nc2ccccc21	FLuc modulator inconclusive
O=C(CCc1nnc(-c2ccc3c(c2)OCO3)o1)N1CCC(c2ccc(F)cc2)C1 (centres undefined)	ELG1 genotox inconclusive, Rab9 prom act inconclusive, FLuc modulator 19µM, ELG1 repair inh inconclusive (no result: SMN2 splice enh)
Clc1ccc(/C=C/c2nc3ccccc3[nH]2)cc1	NPC1 promoter act 0.1µM, SMN2 splice enh 0.79µM, ELG1 genotox 0.58µM, Rab9 prom act 0.2µM, FLuc modulator 0.076µM, ELG1 repair inh inconclusive
CCOc1ccc(CCNC(=O)C2CCN(c3nn4c(=O)cc(C)nc4s3)CC2)cc1	none
COc1ccc(/C=C/c2nc(C#N)c(N3CCC(C)CC3)o2)cc1OC	none (no result: NPC1 promoter act, ELG1 genotox, Rab9 prom act, ELG1 repair inh)
Cc1nn(-c2ccccc2)c(Cl)c1/C=C/C(=O)c1ccccc1	ELG1 genotox 18µM, FLuc modulator 3.8µM, ELG1 repair inh inconclusive
O=C(COc1cccc(Cl)c1)N/N=C\c1cc2ccccc2nc1Cl	none
O=C(COc1ccc(Br)cc1Br)NC1CCCC1	FLuc modulator 17µM, ELG1 repair inh inconclusive
Cc1cc(Cl)c(S(=O)(=O)NC2CCCC2)cc1OCC(=O)NC1CCCCC1	ELG1 repair inh 9.2µM
COc1ccc(/C=N/NC(=O)C(C)Sc2ccccn2)cc1[N+](=O)[O-] (centres undefined)	none
COCCCNc1nc(-c2ccc(Cl)cc2)nc2ccccc12	ELG1 repair inh inconclusive (no result: SMN2 splice enh)
CNC(=O)c1cc2c(s1)-c1ccccc1CC2	NPC1 promoter act inconclusive, SMN2 splice enh 7.9µM, ELG1 genotox inconclusive, Rab9 prom act inconclusive, FLuc modulator 19µM, ELG1 repair inh inconclusive
Cc1ccc(S(=O)(=O)N(C)C)cc1NC(=O)COC(=O)/C=C/c1ccc2ccccc2n1	FLuc modulator 8.5µM, ELG1 repair inh inconclusive (no result: SMN2 splice enh)
CC(c1nccs1)N(C)c1nc2nonc2nc1NC1CC1 (centres undefined)	none (no result: SMN2 splice enh)
COC(=O)c1ccc(C2C(Oc3ccccc3)C(=O)N2CCc2ccc(OC)c(OC)c2)cc1 (centres undefined)	none
CCc1ccc(CNC(=O)C2CCCN(c3nnc(C)c4c(C)n(-c5ccccc5)nc34)C2)cc1 (centres undefined)	ELG1 repair inh 21µM (no result: SMN2 splice enh)
CC(C)(C)c1ccc(CNc2ccc([N+](=O)[O-])cn2)cc1	SMN2 splice enh inconclusive, ELG1 genotox inconclusive, Rab9 prom act inconclusive, FLuc modulator 12µM, ELG1 repair inh inconclusive
Cc1ccc(Cn2ccc(C3CC3)n2)cc1	NPC1 promoter act inconclusive, SMN2 splice enh inconclusive, Rab9 prom act inconclusive, FLuc modulator 17µM, ELG1 repair inh inconclusive
COc1ccc(N2CCN(C(CNC(=O)C(=O)NCC(OC)OC)c3ccco3)CC2)cc1 (centres undefined)	none (no result: SMN2 splice enh)
Cc1nc2ccc(NC(=O)c3cccnc3)cc2s1	none
COCC(C)NC(=O)c1cc(S(=O)(=O)N2CCCCC2)ccc1N1CCOCC1 (centres undefined)	none (no result: SMN2 splice enh)
O=C(Nc1nc2ccc(F)cc2s1)c1ccccn1	NPC1 promoter act inconclusive, ELG1 genotox inconclusive, Rab9 prom act 0.0891µM, FLuc modulator 0.536µM, ELG1 repair inh inconclusive
COc1ccccc1-c1oc2ccccc2c1C#CCCO	FLuc modulator inconclusive (no result: SMN2 splice enh)
CC(C)(C)/C(O)=C(/C#N)c1nc2ccccc2[nH]1	ELG1 repair inh 23µM
CCN(CC)S(=O)(=O)c1ccc(C)c(NC(=O)COC(=O)CNC(=O)c2ccc(C(C)(C)C)cc2)c1	FLuc modulator 0.54µM
CCCCC(=O)Nc1nc(C)c(C(C)=O)s1	none
CC(C)(C)n1cnc2cc(NCc3cccs3)ccc21	NPC1 promoter act inconclusive, SMN2 splice enh 8.9µM, Rab9 prom act inconclusive, FLuc modulator 12µM, ELG1 repair inh inconclusive

From PubChem
